Reference: PubChem BioAssay AID1159580 (chemical genetic matrix, 2015)
Screen size: about 5,500 compounds; about 2,000 (36%) were called active. Not shown: some 18% with an inconclusive outcome. Rule as the data show it: active = normalized growth mostly below about 0.91 (no sharp cut-off); inconclusive = no clear call, values can overlap the other calls; inactive = mostly above about 0.92. The list shows a part of the results.

Experiment: chemical genetic growth profiling, strain panel (AID 1159580);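 also: tested at 20 µM; growth read once vehicle control cultures reached saturation at 30 °C; 1 = growth at the plate median or of vehicle wells; lower values mean less growth of the strain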
Details: growth OD

Measured: normalized growth

c1ccc2c(c1)[nH]c1cnccc12
inactive: S. cerevisiae deletion strains, locus YJR066W, strain TOR1, stronger effect = lower value 0.956 | S. cerevisiae deletion strains, locus YKL009W, strain mrt4, stronger effect = lower value 1.01 | S. cerevisiae deletion strains, locus YKL068W, stronger effect = lower value 0.975 | S. cerevisiae deletion strains, locus YKL085W, strain MDH1 (second series), stronger effect = lower value 0.98 | S. cerevisiae deletion strains, locus YKL085W, strain MDH1, stronger effect = lower value 0.98 | S. cerevisiae deletion strains, locus YKL160W, strain elf1, stronger effect = lower value 1.01 | S. cerevisiae deletion strains, locus YKL190W, strain CNB1, stronger effect = lower value 0.993 | S. cerevisiae deletion strains, locus YKR001C, strain vps1, stronger effect = lower value 0.962 | S. cerevisiae deletion strains, locus YKR026C, strain gcn3, stronger effect = lower value 0.986 | S. cerevisiae deletion strains, locus YKR091W, strain srl3, stronger effect = lower value 1 | S. cerevisiae deletion strains, locus YLL001W, strain dnm1, stronger effect = lower value 1 | S. cerevisiae deletion strains, locus YLL026W, stronger effect = lower value 0.996 | S. cerevisiae deletion strains, locus YLL041C, strain sdh2, stronger effect = lower value 1 | S. cerevisiae deletion strains, locus YLR027C, strain aat2, stronger effect = lower value 1.01 | S. cerevisiae deletion strains, locus YLR039C, strain RIC1, stronger effect = lower value 0.893 | S. cerevisiae deletion strains, locus YLR058C, strain SHM2, stronger effect = lower value 1.01 | S. cerevisiae deletion strains, locus YLR102C, strain apc9, stronger effect = lower value 0.972 | S. cerevisiae deletion strains, locus YLR113W, strain HOG1, stronger effect = lower value 1.03 | S. cerevisiae deletion strains, locus YLR221C, strain rsa3, stronger effect = lower value 1 | S. cerevisiae deletion strains, locus YLR258W, strain gsy2, stronger effect = lower value 0.998 | S. cerevisiae deletion strains, locus YLR262C, strain YPT6 (second series), stronger effect = lower value 0.948 | S. cerevisiae deletion strains, locus YLR262C, strain YPT6, stronger effect = lower value 0.947 | S. cerevisiae deletion strains, locus YLR268W, strain sec22, stronger effect = lower value 0.952 | S. cerevisiae deletion strains, locus YLR320W, strain mms22, stronger effect = lower value 0.994 | S. cerevisiae deletion strains, locus YLR330W, strain CHS5, stronger effect = lower value 0.976 | S. cerevisiae deletion strains, locus YLR342W, strain FKS1 (second series), stronger effect = lower value 1.02 | S. cerevisiae deletion strains, locus YLR342W, strain FKS1, stronger effect = lower value 1 | S. cerevisiae deletion strains, locus YLR357W, strain rsc2, stronger effect = lower value 0.99 | S. cerevisiae deletion strains, locus YLR370C, strain arc18, stronger effect = lower value 1 | S. cerevisiae deletion strains, locus YLR371W, strain rom2, stronger effect = lower value 0.983 | S. cerevisiae deletion strains, locus YLR384C, strain iki3, stronger effect = lower value 0.992 | S. cerevisiae deletion strains, locus YLR418C, strain cdc73, stronger effect = lower value 1.02 | S. cerevisiae deletion strains, locus YML016C, strain PPZ1, stronger effect = lower value 0.991 | S. cerevisiae deletion strains, locus YML032C, strain rad52, stronger effect = lower value 1.02 | S. cerevisiae deletion strains, locus YML120C, strain ndi1, stronger effect = lower value 1 | S. cerevisiae deletion strains, locus YML124C, strain tub3, stronger effect = lower value 0.987 | S. cerevisiae deletion strains, locus YMR058W, strain fet3, stronger effect = lower value 0.996 | S. cerevisiae deletion strains, locus YMR078C, strain ctf18, stronger effect = lower value 0.956 | S. cerevisiae deletion strains, locus YMR125W, strain sto1, stronger effect = lower value 0.996 | S. cerevisiae deletion strains, locus YMR129W, stronger effect = lower value 1.01 | S. cerevisiae deletion strains, locus YMR205C, strain PFK2, stronger effect = lower value 0.977 | S. cerevisiae deletion strains, locus YMR223W, strain ubp8, stronger effect = lower value 1 | S. cerevisiae deletion strains, locus YMR231W, strain pep5, stronger effect = lower value 0.994 | S. cerevisiae deletion strains, locus YMR263W, strain SAP30, stronger effect = lower value 0.982 | S. cerevisiae deletion strains, locus YMR307W, strain GAS1, stronger effect = lower value 1.23 | S. cerevisiae deletion strains, locus YNL067W, strain RPL9B, stronger effect = lower value 0.986 | S. cerevisiae deletion strains, locus YNL071W, strain lat1, stronger effect = lower value 1.01 | S. cerevisiae deletion strains, locus YNL153C, strain GIM3, stronger effect = lower value 0.971 | S. cerevisiae deletion strains, locus YNL183C, strain NPR1, stronger effect = lower value 0.965 | S. cerevisiae deletion strains, locus YNL209W, strain ssb2, stronger effect = lower value 1.01 | S. cerevisiae deletion strains, locus YNL233W, strain BNI4, stronger effect = lower value 0.984 | S. cerevisiae deletion strains, locus YNL248C, strain rpa49, stronger effect = lower value 1.01 | S. cerevisiae deletion strains, locus YNL250W, strain rad50, stronger effect = lower value 0.941 | S. cerevisiae deletion strains, locus YNL271C, strain bni1, stronger effect = lower value 0.985 | S. cerevisiae deletion strains, locus YNL298W, strain CLA4, stronger effect = lower value 0.984 | S. cerevisiae deletion strains, locus YNL307C, strain MCK1, stronger effect = lower value 0.976 | S. cerevisiae deletion strains, locus YNL322C, strain KRE1 (second series), stronger effect = lower value 1 | S. cerevisiae deletion strains, locus YNR049C, strain mso1, stronger effect = lower value 1.01 | S. cerevisiae deletion strains, locus YNR052C, strain pop2, stronger effect = lower value 0.997 | S. cerevisiae deletion strains, locus YOL012C, strain htz1 0.866 | S. cerevisiae deletion strains, locus YOL147C, strain pex11, stronger effect = lower value 0.988 | S. cerevisiae deletion strains, locus YOR001W, strain rrp6, stronger effect = lower value 0.996 | S. cerevisiae deletion strains, locus YOR061W, strain CKA2, stronger effect = lower value 1.01 | S. cerevisiae deletion strains, locus YOR069W, strain VPS5, stronger effect = lower value 0.998 | S. cerevisiae deletion strains, locus YOR070C, strain gyp1, stronger effect = lower value 1.01 | S. cerevisiae deletion strains, locus YOR080W, strain dia2, stronger effect = lower value 0.986 | S. cerevisiae deletion strains, locus YOR083W, strain WHI5, stronger effect = lower value 1 | S. cerevisiae deletion strains, locus YOR106W, strain vam3, stronger effect = lower value 1 | S. cerevisiae deletion strains, locus YOR136W, strain idh2, stronger effect = lower value 0.974 | S. cerevisiae deletion strains, locus YOR144C, strain elg1, stronger effect = lower value 0.99 | S. cerevisiae deletion strains, locus YOR184W, strain ser1, stronger effect = lower value 0.995 | S. cerevisiae deletion strains, locus YOR231W, strain MKK1, stronger effect = lower value 1.03 | S. cerevisiae deletion strains, locus YOR265W, strain rbl2, stronger effect = lower value 0.994 | S. cerevisiae deletion strains, locus YOR270C, strain vph1, stronger effect = lower value 1 | S. cerevisiae deletion strains, locus YOR290C, strain snf2, stronger effect = lower value 1.03 | S. cerevisiae deletion strains, locus YOR316C, strain cot1, stronger effect = lower value 0.988 | S. cerevisiae deletion strains, locus YPL051W, strain arl3, stronger effect = lower value 1 | S. cerevisiae deletion strains, locus YPL055C, strain LGE1, stronger effect = lower value 0.991 | S. cerevisiae deletion strains, locus YPL078C, strain atp4, stronger effect = lower value 1 | S. cerevisiae deletion strains, locus YPL106C, strain sse1, stronger effect = lower value 0.983 | S. cerevisiae deletion strains, locus YPL240C, strain hsp82, stronger effect = lower value 1.02 | S. cerevisiae deletion strains, locus YPL241C, strain CIN2, stronger effect = lower value 1.01 | S. cerevisiae deletion strains, locus YPL256C, strain CLN2, stronger effect = lower value 1.02 | S. cerevisiae deletion strains, locus YPR119W, strain clb2, stronger effect = lower value 0.979 | S. cerevisiae deletion strains, locus YPR141C, strain kar3, stronger effect = lower value 0.984 | S. cerevisiae deletion strains, locus YPR163C, strain tif3, stronger effect = lower value 0.985 | S. cerevisiae deletion strains, locus YPR167C, strain met16, stronger effect = lower value 0.986 | S. cerevisiae deletion strains, strain wtn01, stronger effect = lower value 0.95 | S. cerevisiae strains, strain wild type, stronger effect = lower value 0.999
